Rows were chosen to be rich in hits. Some 2.6% of all compounds tested hit in one or more screens of this group.
PRMT1 FP inh = blocks human protein arginine methyltransferase 1 | recombinant PRMT1, activity-based probe fluorescence polarization | inhibition, % at 2.79 µM | Q99873 | AID 652257 | 370,000 compounds, 1.3% hits;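 active means inhibition above about 21% made by adding two undisclosed values, limit read from the data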
PAD4 FP inh = blocks human protein arginine deiminase 4; recombinant PAD4, RCA probe fluorescence polarization; inhibition, % at 6.36 µM; 330,000 compounds, 0.41% hits; AID 485272;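 active means percent inhibition above a cutoff equal to the mean of all tested compounds plus 3 SD, cut at about 15% in these data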
Fam108B counter = counter-screen for RBBP9 inhibitors: inhibitors of mouse Fam108B | recombinant Fam108B, FP-Rh probe fluorescence polarization | 300,000 compounds, 0.33% hits | inhibition, % at 9.51 µM;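 active means inhibition above the screen mean inhibition plus 3 SD, computed separately per campaign, cut at about 18% in these data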;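 further: inhibitors lower polarization as less probe binds the enzyme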
SIAE primary = human SIAE inhibition, primary screen. inhibition, % at 9.66 µM. Q9HAT2. SIAE FP-Rh probe binding, fluorescence polarization. AID 1053197. 370,000 compounds, 0.69% hits;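 active means inhibition above a cutoff: mean of compounds within the control limits plus 3 SD of those, cut at about 17% in these data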
Target sequence (Q9HAT2 whole entry, looked up): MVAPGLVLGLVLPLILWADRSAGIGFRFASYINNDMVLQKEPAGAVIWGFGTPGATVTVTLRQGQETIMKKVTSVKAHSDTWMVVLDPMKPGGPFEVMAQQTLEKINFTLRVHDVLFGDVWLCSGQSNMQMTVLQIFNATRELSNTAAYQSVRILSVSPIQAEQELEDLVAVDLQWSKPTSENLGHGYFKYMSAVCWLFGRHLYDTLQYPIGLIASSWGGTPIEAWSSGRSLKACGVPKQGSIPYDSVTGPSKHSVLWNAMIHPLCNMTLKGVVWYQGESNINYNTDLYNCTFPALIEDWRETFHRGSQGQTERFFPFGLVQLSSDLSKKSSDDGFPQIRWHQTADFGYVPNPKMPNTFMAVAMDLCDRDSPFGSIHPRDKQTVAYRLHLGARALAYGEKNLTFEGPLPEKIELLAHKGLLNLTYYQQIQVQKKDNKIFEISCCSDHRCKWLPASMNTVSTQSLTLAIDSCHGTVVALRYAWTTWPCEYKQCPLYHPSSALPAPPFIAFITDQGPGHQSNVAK
PME-1 inh = blocks human protein phosphatase methylesterase 1; inhibition, % at 5.9 µM; recombinant PME-1, FP-Rh probe fluorescence polarization; 320,000 compounds, 0.53% hits;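 active means inhibition above the campaign mean of all compounds plus 3 SD, cut at about 26% in these data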;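 further: competitive labeling of PME-1 active site by serine hydrolase directed probe; inhibitors block probe labeling so polarization falls and inhibition rises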
TCR CD3 inh = human TCR-CD3 binding inhibition. TAMRA-labeled TCR probe fluorescence, biochemical. inhibition, % at 9.4 µM. 360,000 compounds, 0.37% hits. AID 651800; in the data active means inhibition above about 19%;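 further: recombinant mutant TCR 2C K166C tagged with TAMRA read by polarization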
SIAE confirm = confirmation of human SIAE inhibitors | shares compounds with SIAE primary | SIAE FP-Rh activity-based probe, fluorescence polarization | inhibition, % at 9.66 µM | 2,300 compounds, 13% hits | AID 1117263;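 active means mean inhibition of the replicates above the hit cutoff set in the primary screen, cut at about 17% in these data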;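 further: inhibitors lower polarization as more probe stays unbound to SIAE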
Of the large screens only hits and unclear results are named; the others gave an inactive call (follow-up assays come after a bar, where shown).

CC(C)=CCc1c(O)ccc2c1OC(c1ccc(O)c(O)c1)CC2=O (centres undefined)	none
CN(C)C(=O)c1cnc(Cc2c[nH]c3ccccc23)c(I)c1	SIAE primary 17.5 (no result: PAD4 FP inh, Fam108B counter, PME-1 inh) | SIAE confirm inactive
CCN(CC)c1ccc(/C=N/N2CCN(Cc3ccccc3Cl)CC2)c(O)c1	SIAE primary 22.0 | SIAE confirm inactive
CC(=O)Nc1ccc(CNc2nc(NC(C)C)nc3cc(-c4ccccc4)sc23)cc1	SIAE primary 55 (no result: PAD4 FP inh, Fam108B counter, PME-1 inh) | SIAE confirm 53
CCOC(=O)c1c(C(=O)OCC)c(C)n(CCc2ccccc2)c1C	SIAE primary 31 | SIAE confirm 20
C[C@H]1[C@@H](NC(=O)C2CCCCC2)CC[C@@]23CCCN2C(=O)CCC[C@@H]13	none (no result: PAD4 FP inh, Fam108B counter, PME-1 inh, TCR CD3 inh)
CC(=O)c1sc2nc(C)c3c(c2c1N)CCCC3	none
COc1ccc2[nH]c(C(=O)N/N=C/c3ccccc3OC)cc2c1	none
Cc1cc(C(=O)O)ccc1N/C=C1\CCCC(C)C1=O (centres undefined)	none
CCCN(CC1CC1)C(=O)CNc1nnnn1-c1ccccc1	none (no result: PAD4 FP inh, Fam108B counter, PME-1 inh, TCR CD3 inh)
COCc1cc(=O)[nH]c2cc(NC(=O)C(C)(C)CCl)c(C)cc12	SIAE primary 97 | SIAE confirm inactive
CC(=O)NC(c1ccc(Cl)cc1)c1ccc2cccnc2c1O (centres undefined)	SIAE primary 17.2 (no result: PAD4 FP inh, Fam108B counter, PME-1 inh) | SIAE confirm inactive
C[N+]1(CCCCCCC(=O)/C=N/O)CCCCCC1	SIAE primary 19 | SIAE confirm inactive
Cc1ccc(/C=C/c2nc3ccccc3[nH]2)o1	SIAE primary 24 | SIAE confirm inactive
COc1ccccc1NC(=O)Cc1coc2cc(C)ccc12	none
COCCCNC(=O)CSc1nnc(-c2cccnc2)n1C1CCCCC1	none (no result: PAD4 FP inh, Fam108B counter, PME-1 inh, TCR CD3 inh)
CCC(=O)NC(c1ccc(Cl)cc1Cl)c1ccc2cccnc2c1O (centres undefined)	SIAE primary 18.5 | SIAE confirm inactive
CCOC(=O)C(O)(C1C(=O)CC(C)(C)CC1=O)C(F)(F)F (centres undefined)	SIAE primary 33.1 | SIAE confirm 18.7
CCOc1ccc(NC(=O)C/C(C)=N/NC(=O)c2cnccn2)cc1	SIAE primary 20.2 (no result: PAD4 FP inh, Fam108B counter, PME-1 inh) | SIAE confirm inactive
COC(=O)C1CN(Cc2ccc(F)cc2)CCS(=O)(=O)N1Cc1ccc(F)cc1 (centres undefined)	none (no result: PAD4 FP inh, Fam108B counter, PME-1 inh, TCR CD3 inh)
Cc1ccc(NS(=O)(=O)c2cccc(C(=O)NNC(=O)NC3CCCCC3)c2)c(C)c1	SIAE primary 18 | SIAE confirm inactive
O=S1(=O)c2ccc(N3CCN(Cc4ccccc4F)CC3)cc2Oc2ccccc2CN1Cc1cn(Cc2ccc(F)cc2)nn1	none (no result: PAD4 FP inh, Fam108B counter, PME-1 inh, TCR CD3 inh)
C=CCNc1nc(NCc2ccc(NC(C)=O)cc2)c2sc(-c3ccccc3)cc2n1	SIAE primary 39 (no result: PAD4 FP inh, Fam108B counter, PME-1 inh) | SIAE confirm 37
CC(C(=O)Nc1c2c(cc3c1CCC3)CCC2)N1CCCC1 (centres undefined)	SIAE primary 20 | SIAE confirm inactive
O=C(NN=Cc1cc(Br)c(O)c(Br)c1)c1ccccc1NS(=O)(=O)c1cccs1	SIAE primary 19 (no result: Fam108B counter, PME-1 inh) | SIAE confirm inactive
CC(C)CC(CCOCCO)NC(=O)OCc1ccccc1[N+](=O)[O-] (centres undefined)	none (no result: PAD4 FP inh, Fam108B counter, PME-1 inh, TCR CD3 inh)
C/C(=N\NC(=O)c1ccccc1O)c1ccc(NC(=O)Cc2ccccc2)cc1	SIAE primary 18 | SIAE confirm inactive
O=C1Nc2ccc(Br)cc2/C1=C/C(=O)c1ccc2c(c1)OCO2	SIAE primary 18.9 | SIAE confirm inactive
CCc1ccc(Oc2c(Cl)cnn(-c3ccc(C)cc3)c2=O)cc1	none (no result: PAD4 FP inh, Fam108B counter, PME-1 inh, TCR CD3 inh)
COc1ccc(C(NC(C)=O)c2cc(Cl)c3cccnc3c2O)cc1 (centres undefined)	SIAE primary 19 | SIAE confirm 20
Cc1onc(NC(=O)NC(=O)c2c(F)cccc2Cl)c1Br	none
CC(=O)NC(c1ccccc1)c1cc(Cl)c2cccnc2c1O (centres undefined)	SIAE primary 20 | SIAE confirm 17
C(=N\Nc1nc2ccccc2s1)/c1cccs1	none
O=C(NC1CCCc2ccccc21)C1CCN(S(=O)(=O)c2cccc3nonc23)CC1 (centres undefined)	none
CC(=O)c1ccc(NC(=O)CSc2nc(=O)n(CCN3CCOCC3)c3c2CCC3)cc1	none

Compound activity as filed in PubChem.
